A word on the AC50: it is the midpoint of the concentration-response curve, whichever way the signal moves.

Inconclusive results are not listed. The source made the active and inactive calls. The calls were made as follows: active = hit-call score of the fitted dose curve at least 0.9, where 1 is the maximum; inconclusive = response in the unintended direction; inactive = score below 0.9.

Test [1] can be described thus: NVS_IC_rCaDHPRCh_L: NovaScreen (NVS) Ion Channel Assay for rat Calcium Channel, Type L, Dihydropyridine Site (CaDHPRCh_L) (AID 2283320). The method in brief: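 Rat cortex membrane preparation; dihydropyridine-site radioligand displacement read 1 h post-dose by filtration and scintillation. Primary single-point screen 25 uM in duplicate, then concentration series to 50 uM maximum; DMSO as negative control.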

The target of test [2] is rat Corticotropin Releasing Factor Receptor (CRF), Crhr1 (gene 58959) (UniProt P35353). In words: NVS_GPCR_rCRF: NovaScreen (NVS) G Protein-Coupled Receptor Assay for rat Corticotropin Releasing Factor Receptor (CRF) (AID 2283300). The method in brief:
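Single-concentration (25 uM, duplicate) radioligand binding on rat cortical membrane preparations, counted by scintillation after 2 h. Activity scored as signal loss relative to DMSO negative control.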

Test [3] has as its target bovine Gamma-Aminobutyric Acid Type A Receptor BDZ, alpha 1 site (GABARa1), GABRA1 (gene 780973) (UniProt P08219). Briefly: NVS_LGIC_bGABARa1: NovaScreen (NVS) Ligand-Gated Ion Channel Assay for bovine Gamma-Aminobutyric Acid Type A Receptor BDZ, alpha 1 site (GABARa1) (AID 2283321). The procedure, abridged:
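Bovine cortex membrane preparation, benzodiazepine site on GABA-A alpha1; specific radioligand displacement read after 0.75 h by filtration and scintillation. Screen at 25 uM, then singleton titrations up to 50 uM; DMSO baseline.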

Test [4] relates to rat Adrenergic, Alpha 1B Receptor (Adra1B), gene 24173. In words: NVS_GPCR_rAdra1B: NovaScreen (NVS) G Protein-Coupled Receptor Assay for rat Adrenergic, Alpha 1B Receptor (Adra1B) (AID 2283297). The method in brief:
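Filter-binding radioligand competition on membranes from rat liver, read after 1 h by scintillation counting. Single-concentration duplicate screen at 25 uM, followed by concentration-response on actives, normalised to DMSO.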

Test [5] deals with rat Opioid Receptor, Non-selective Sodium (Na+) Binding, Oprm1 (gene 25601) (UniProt P33535). Briefly: NVS_GPCR_rOpiate_NonSelectiveNa: NovaScreen (NVS) G Protein-Coupled Receptor Assay for rat Opioid Receptor, Non-selective Sodium (Na+) Binding (AID 2283311). The procedure, abridged:
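Filtration radioligand binding on rat forebrain membrane preparations, read 1.5 h after dosing. Single-concentration 25 µM primary screen in duplicate, followed by singleton concentration series to 50 µM max for actives; DMSO baseline.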

In test [6] the target is rat Somatostatin Receptor (SST), Sstr1 (gene 25033) (UniProt P28646). Briefly: NVS_GPCR_rSST: NovaScreen (NVS) G Protein-Coupled Receptor Assay for rat Somatostatin Receptor (SST) (AID 2283314). The procedure, abridged: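 Single-concentration duplicate screen (25 uM), then concentration-response up to 50 uM for chemicals passing a threshold such as 30% inhibition. Membranes came from rat forebrain. Binding was measured 1 h post-dose by filter radiodetection and scintillation, relative to DMSO.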

In test [7] the target is rat Opioid Receptor, Non-selective Binding, Oprm1 (gene 25601) (UniProt P33535). In words: NVS_GPCR_rOpiate_NonSelective: NovaScreen (NVS) G Protein-Coupled Receptor Assay for rat Opioid Receptor, Non-selective Binding (AID 2283318). The method in brief: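 Filter-based radioligand displacement using rat forebrain membrane preparations, measured 1.5 h post-dosing. Single-concentration duplicate screen at 25 uM, follow-up in concentration series; activity taken as signal loss relative to DMSO.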

The target of test [8] is rat Adrenergic Receptor, Beta (Adrb), Non-selective Binding, Adrb1 (gene 24925) (UniProt P18090). In words: NVS_GPCR_rAdrb_NonSelective: NovaScreen (NVS) G Protein-Coupled Receptor Assay for rat Adrenergic Receptor, Beta (Adrb), Non-selective Binding (AID 2283298). The method in brief: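 Rat cortical membranes incubated 1 h with beta-adrenergic radioligand and test chemical; bound ligand measured by filtration and scintillation counting. Screen at 25 uM duplicate, then concentration series with 50 uM maximum; loss of signal versus DMSO.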

The target in test [9] is Metabotropic glutamate receptor 1 (Rattus norvegicus) (UniProt P23385). In words: NVS_GPCR_rmMGluR1: NovaScreen (NVS) G Protein-Coupled Receptor Assay for rat Glutamate Metabotropic Receptor 1 (MGluR1) (AID 2283305). The method in brief:
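Binding to native receptor from rat cerebellum extract, measured as displacement of a radioligand (scintillation counting, filter separation) after 1 hour. Compounds tested at 25 uM in duplicate, then titrated to a 50 uM maximum.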

Test [10] concerns the target rat Neurokinin-3 Receptor (NK3), Tacr3 (gene 24808) (UniProt P16177). In words: NVS_GPCR_rNK3: NovaScreen (NVS) G Protein-Coupled Receptor Assay for rat Neurokinin-3 Receptor (NK3) (AID 2283310). The procedure, abridged:
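Filter-based radioligand displacement on rat cortex membrane preparations, read by scintillation 2 h post-dose. Chemicals first tested in duplicate at 25 uM; actives followed up in concentration series with a 50 uM maximum.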

Test [11] has as its target Voltage-dependent N-type calcium channel subunit alpha-1B (Rattus norvegicus) (UniProt Q02294). Briefly: NVS_IC_rCaChN: NovaScreen (NVS) Ion Channel Assay for rat Calcium Channel, Type N (CaChN) (AID 2283317).
Test [12] addresses rat Neurokinin-1 Receptor (NK1), Tacr1 (gene 24807) (UniProt P14600). In words: NVS_GPCR_rNK1: NovaScreen (NVS) G Protein-Coupled Receptor Assay for rat Neurokinin-1 Receptor (NK1) (AID 2283309). The procedure, abridged: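 Competitive radioligand binding to NK1 in rat submaxillary membranes, 1 h incubation, filtration and scintillation read-out. Compounds first screened at 25 uM in duplicate, then concentration-response for actives; signal loss relative to DMSO.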

The target of another test is Adra2b (gene 24174) (UniProt P19328). Briefly: NVS_GPCR_rmAdra2B: NovaScreen (NVS) G Protein-Coupled Receptor Assay for hybird cells Adrenergic, Alpha 2B Receptor (Adra2B) (AID 2283306). The method in brief: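 Compounds screened first at 25 uM in duplicate, with actives followed up in concentration-response; specific radioligand displacement from hybrid neuroglioma/blastoma cell membrane preparations measured by filter scintillation counting after 1 h, normalized to DMSO.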

The subject of another test is NCBI gene 257648. In words: NVS_IC_rCaChN: NovaScreen (NVS) Ion Channel Assay for Calcium Channel, Type N (CaChN) (AID 2283317).
The target in test [13] is rat Gamma-Aminobutyric Acid Type B Receptor (GABBR), Gabbr1 (gene 81657) (UniProt Q9Z0U4). In words: NVS_GPCR_rGABBR: NovaScreen (NVS) G Protein-Coupled Receptor Assay for rat Gamma-Aminobutyric Acid Type B Receptor (GABBR) (AID 2283301). The procedure, abridged: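 Rat cortical membrane preparation, competitive radioligand binding for 1 h with filtration and scintillation readout. Actives from duplicate single-point 25 uM screening proceeded to concentration series with 50 uM top concentration.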

The target in test [14] is rat Histamine Receptor (H3), Hrh3 (gene 85268) (UniProt Q9QYN8). Briefly: NVS_GPCR_rH3: NovaScreen (NVS) G Protein-Coupled Receptor Assay for rat Histamine Receptor (H3) (AID 2283303). The method in brief:
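Filter-binding radioligand competition on rat forebrain membranes, 1 h incubation; compounds screened at 25 µM in duplicate and followed in concentration series to 50 µM, loss of bound signal vs DMSO.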

For test [15], the target named is human Neonicotinoid receptor (NNR), CHRNA2 (gene 1135) (UniProt Q15822). In words: NVS_LGIC_hNNR_NBungSens: NovaScreen (NVS) Ligand-Gated Ion Channel Assay for human Neonicotinoid receptor (NNR) (AID 2283313). The method in brief: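 Compounds first screened in duplicate at 25 uM, then actives re-tested in single-replicate dose series up to 50 uM. Binding measured as displacement of specific radioligand from neuroblastoma membrane receptors after 2 h, scintillation read on filters.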

Test [16] deals with rat Neonicotinoid receptor (NNR), Chrna7 (gene 25302) (UniProt Q05941). Briefly: NVS_LGIC_rNNR_BungSens: NovaScreen (NVS) Ligand-Gated Ion Channel Assay for rat Neonicotinoid receptor (NNR) (AID 2283315). The method in brief: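 Rat cortical membrane preparation incubated 2.5 h with tritiated or iodinated radioligand and test chemical. Bound radioactivity was filtered and counted by scintillation, and displacement was analysed against DMSO.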

Another test deals with NCBI gene 24521. Briefly: NVS_IC_rKATPCh: NovaScreen (NVS) Ion Channel Assay for rat Potassium Channel, ATP-Sensitive (KATPCh) (AID 2283319). The method in brief: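 Primary duplicate screen at 25 uM, then singleton concentration series to 50 uM maximum, in a rat cortex membrane radioligand displacement assay. Binding measured by filtration and scintillation 2 h post-dose; DMSO baseline.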

The target in test [17] is rat Vasopressin 1 Receptor (V1), Avpr1a (gene 25107) (UniProt P30560). Briefly: NVS_GPCR_rV1: NovaScreen (NVS) G Protein-Coupled Receptor Assay for rat Vasopressin 1 Receptor (V1) (AID 2283316). The procedure, abridged: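 Concentration-response up to 50 uM for chemicals passing a threshold such as 30% inhibition in an initial duplicate 25 uM screen. Displacement of radioligand from rat liver membranes measured after 1.5 h by filtration and scintillation.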

rat Opioid Receptor, Non-selective Binding, Oprm1 (gene 25601), sequence (P33535 whole entry, looked up): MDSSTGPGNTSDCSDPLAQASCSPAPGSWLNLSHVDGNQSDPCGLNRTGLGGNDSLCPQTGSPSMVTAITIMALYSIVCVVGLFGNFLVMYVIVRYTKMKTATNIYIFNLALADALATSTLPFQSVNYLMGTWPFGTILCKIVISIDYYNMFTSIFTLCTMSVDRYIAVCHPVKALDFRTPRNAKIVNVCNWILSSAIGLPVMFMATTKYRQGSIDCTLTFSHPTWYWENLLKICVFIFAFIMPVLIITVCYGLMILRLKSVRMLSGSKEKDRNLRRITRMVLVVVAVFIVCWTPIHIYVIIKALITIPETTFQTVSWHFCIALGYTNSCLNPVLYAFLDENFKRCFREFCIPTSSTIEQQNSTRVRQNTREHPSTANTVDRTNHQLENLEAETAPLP
rat Opioid Receptor, Non-selective Sodium (Na+) Binding, Oprm1 (gene 25601), sequence (P33535 whole entry, looked up): as above
rat Neurokinin-1 Receptor (NK1), Tacr1 (gene 24807), sequence (P14600 whole entry, looked up): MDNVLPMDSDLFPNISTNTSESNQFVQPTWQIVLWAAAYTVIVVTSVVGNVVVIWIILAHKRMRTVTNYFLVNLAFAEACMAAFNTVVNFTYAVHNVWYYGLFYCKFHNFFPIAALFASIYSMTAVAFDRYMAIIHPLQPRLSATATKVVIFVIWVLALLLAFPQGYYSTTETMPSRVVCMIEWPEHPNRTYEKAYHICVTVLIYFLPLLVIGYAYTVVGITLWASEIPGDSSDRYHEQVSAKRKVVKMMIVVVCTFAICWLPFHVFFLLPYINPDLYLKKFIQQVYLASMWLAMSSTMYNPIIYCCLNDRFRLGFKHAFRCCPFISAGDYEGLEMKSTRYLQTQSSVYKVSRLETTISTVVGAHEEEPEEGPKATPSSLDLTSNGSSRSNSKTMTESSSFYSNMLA
rat Neurokinin-3 Receptor (NK3), Tacr3 (gene 24808), sequence (P16177 whole entry, looked up): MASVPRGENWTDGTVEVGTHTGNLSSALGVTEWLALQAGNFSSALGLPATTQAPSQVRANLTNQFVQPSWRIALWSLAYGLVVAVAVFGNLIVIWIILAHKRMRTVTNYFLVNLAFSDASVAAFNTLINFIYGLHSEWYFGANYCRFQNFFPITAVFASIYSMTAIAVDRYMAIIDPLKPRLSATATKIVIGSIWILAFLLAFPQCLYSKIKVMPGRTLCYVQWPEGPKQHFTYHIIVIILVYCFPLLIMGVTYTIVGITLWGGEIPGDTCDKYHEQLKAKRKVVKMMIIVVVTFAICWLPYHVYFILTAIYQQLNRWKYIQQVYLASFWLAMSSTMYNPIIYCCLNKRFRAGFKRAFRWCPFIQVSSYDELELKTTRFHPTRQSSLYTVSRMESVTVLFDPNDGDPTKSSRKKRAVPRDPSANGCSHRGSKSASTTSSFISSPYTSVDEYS
rat Somatostatin Receptor (SST), Sstr1 (gene 25033), sequence (P28646 whole entry, looked up): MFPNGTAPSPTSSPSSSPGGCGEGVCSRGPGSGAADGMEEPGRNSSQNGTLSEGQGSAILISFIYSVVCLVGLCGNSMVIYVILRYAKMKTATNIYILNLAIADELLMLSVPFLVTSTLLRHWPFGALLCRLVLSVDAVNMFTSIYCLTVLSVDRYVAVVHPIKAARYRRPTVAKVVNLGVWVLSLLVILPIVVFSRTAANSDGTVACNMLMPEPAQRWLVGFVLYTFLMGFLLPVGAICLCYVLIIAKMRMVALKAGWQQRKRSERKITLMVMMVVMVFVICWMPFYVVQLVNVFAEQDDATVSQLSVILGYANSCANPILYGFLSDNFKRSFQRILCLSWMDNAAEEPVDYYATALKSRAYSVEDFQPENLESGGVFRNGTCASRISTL
Adra2b (gene 24174), sequence (P19328 whole entry, looked up): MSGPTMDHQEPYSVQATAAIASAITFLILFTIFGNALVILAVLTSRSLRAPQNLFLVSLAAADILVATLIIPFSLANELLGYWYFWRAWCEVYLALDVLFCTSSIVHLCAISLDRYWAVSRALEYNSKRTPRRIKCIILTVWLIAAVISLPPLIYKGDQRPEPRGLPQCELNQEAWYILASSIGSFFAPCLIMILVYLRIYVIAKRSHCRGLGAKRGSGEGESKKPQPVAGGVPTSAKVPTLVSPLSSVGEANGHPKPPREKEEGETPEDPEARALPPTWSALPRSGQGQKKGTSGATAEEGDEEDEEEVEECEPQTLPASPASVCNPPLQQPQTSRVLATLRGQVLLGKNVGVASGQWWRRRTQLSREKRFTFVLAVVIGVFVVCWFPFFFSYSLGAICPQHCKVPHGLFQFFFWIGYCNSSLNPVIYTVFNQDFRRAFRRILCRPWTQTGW
bovine Gamma-Aminobutyric Acid Type A Receptor BDZ, alpha 1 site (GABARa1), GABRA1 (gene 780973), sequence (P08219 whole entry, looked up): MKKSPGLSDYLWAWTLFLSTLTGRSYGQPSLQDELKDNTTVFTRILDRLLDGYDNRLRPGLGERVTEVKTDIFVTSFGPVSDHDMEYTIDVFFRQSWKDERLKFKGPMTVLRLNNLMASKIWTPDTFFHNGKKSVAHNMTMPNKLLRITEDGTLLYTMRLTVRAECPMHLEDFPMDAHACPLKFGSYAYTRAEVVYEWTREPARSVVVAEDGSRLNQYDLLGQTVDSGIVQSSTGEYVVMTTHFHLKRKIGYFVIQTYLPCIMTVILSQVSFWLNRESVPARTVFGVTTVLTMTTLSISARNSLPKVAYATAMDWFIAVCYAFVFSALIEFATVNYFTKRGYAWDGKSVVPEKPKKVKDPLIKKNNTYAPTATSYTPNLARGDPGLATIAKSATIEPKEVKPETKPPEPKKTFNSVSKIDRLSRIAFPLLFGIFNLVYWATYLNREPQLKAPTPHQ
rat Adrenergic Receptor, Beta (Adrb), Non-selective Binding, Adrb1 (gene 24925), sequence (P18090 whole entry, looked up): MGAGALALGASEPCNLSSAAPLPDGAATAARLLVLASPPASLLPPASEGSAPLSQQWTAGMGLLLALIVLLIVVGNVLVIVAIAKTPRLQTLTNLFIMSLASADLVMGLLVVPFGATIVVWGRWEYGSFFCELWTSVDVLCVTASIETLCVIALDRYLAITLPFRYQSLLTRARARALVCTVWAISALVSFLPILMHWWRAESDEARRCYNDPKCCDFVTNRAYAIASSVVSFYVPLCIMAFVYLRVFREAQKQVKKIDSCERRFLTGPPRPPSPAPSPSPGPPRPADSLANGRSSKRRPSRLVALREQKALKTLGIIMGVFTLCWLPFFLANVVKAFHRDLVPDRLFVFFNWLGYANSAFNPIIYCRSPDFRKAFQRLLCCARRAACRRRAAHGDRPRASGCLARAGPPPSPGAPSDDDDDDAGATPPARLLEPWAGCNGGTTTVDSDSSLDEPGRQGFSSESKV
Metabotropic glutamate receptor 1 (Rattus norvegicus), sequence (P23385 whole entry, looked up): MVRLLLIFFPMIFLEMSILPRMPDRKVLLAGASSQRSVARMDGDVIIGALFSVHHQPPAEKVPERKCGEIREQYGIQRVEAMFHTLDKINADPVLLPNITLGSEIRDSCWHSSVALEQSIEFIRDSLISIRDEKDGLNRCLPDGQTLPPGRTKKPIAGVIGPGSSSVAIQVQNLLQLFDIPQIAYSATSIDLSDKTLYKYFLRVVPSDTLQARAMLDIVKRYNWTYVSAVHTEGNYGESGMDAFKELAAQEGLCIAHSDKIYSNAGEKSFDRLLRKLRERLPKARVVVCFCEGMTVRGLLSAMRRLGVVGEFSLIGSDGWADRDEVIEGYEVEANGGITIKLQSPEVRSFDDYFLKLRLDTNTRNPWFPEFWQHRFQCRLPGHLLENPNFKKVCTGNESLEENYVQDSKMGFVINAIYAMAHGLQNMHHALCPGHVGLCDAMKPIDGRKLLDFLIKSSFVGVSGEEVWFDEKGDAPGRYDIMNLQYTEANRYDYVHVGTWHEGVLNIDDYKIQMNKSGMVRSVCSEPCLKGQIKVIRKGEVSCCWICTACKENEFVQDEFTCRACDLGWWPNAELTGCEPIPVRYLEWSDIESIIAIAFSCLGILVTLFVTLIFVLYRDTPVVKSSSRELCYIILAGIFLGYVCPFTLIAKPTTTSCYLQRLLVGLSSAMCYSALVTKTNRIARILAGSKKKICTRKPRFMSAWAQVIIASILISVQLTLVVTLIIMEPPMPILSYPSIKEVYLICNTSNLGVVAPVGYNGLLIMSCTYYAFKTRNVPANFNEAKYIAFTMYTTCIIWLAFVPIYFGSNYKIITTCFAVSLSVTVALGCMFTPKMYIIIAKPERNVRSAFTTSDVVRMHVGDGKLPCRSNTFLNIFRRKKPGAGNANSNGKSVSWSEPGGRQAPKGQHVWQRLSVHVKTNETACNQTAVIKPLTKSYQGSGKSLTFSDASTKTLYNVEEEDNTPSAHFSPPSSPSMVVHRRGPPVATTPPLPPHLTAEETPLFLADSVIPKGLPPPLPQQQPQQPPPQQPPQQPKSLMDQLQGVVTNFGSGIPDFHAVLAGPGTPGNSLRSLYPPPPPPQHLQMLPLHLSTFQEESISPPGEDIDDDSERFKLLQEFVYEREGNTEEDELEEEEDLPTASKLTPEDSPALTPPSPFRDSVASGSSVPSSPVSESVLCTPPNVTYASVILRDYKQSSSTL
rat Neonicotinoid receptor (NNR), Chrna7 (gene 25302), sequence (Q05941 whole entry, looked up): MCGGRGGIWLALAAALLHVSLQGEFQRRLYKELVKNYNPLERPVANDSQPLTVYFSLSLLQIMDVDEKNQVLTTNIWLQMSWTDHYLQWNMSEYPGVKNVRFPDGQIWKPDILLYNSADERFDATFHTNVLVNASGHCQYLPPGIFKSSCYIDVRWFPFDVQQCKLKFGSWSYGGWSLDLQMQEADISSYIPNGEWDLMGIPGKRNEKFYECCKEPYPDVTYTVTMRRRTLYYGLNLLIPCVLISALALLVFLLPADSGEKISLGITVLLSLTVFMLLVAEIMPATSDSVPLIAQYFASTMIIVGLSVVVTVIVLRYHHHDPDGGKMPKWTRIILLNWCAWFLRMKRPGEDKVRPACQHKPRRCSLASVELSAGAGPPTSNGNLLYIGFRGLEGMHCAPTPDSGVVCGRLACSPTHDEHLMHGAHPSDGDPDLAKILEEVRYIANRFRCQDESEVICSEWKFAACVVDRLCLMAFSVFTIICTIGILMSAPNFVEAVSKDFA

`CN(C)CCO`: the half-maximal activity concentration (AC50) in test [1] is 25 µM (active).
Consider `CC(c1ccc(O)cc1)(c1ccc(O)cc1)c1ccc(O)cc1`, for which the outcome in test [2] and in test [3] was inactive.
Consider `Oc1ccc(C(c2ccc(O)cc2)(C(F)(F)F)C(F)(F)F)cc1`, for which the AC50 is 41.2 µM (active) in test [4] and 25 µM (active) in test [5].
Take `C[C@]12CCC(=O)C=C1CC[C@@H]1[C@@H]2CC[C@]2(C)C(=O)CC[C@@H]12`: the call in [5] and in test [7] was inactive. Besides, in test [6], the concentration at half-maximal activity (AC50) was 17.6 µM (active).
Regarding `Cc1cc(-c2ccc(N)c(C)c2)ccc1N`, the call in test [8] was inactive.
Regarding `ClC1=C(Cl)[C@]2(Cl)[C@@H]3[C@@H]4C[C@@H]([C@H]5O[C@@H]45)[C@@H]3[C@@]1(Cl)C2(Cl)Cl`, in [6], the AC50 was 10.6 µM (active).
Regarding `CC1=C2C[C@H]3[C@@H](CC=C4C[C@@H](O)CC[C@@]43C)[C@@H]2CC[C@]12O[C@@H]1C[C@H](C)CN[C@H]1[C@H]2C`, the outcome in [4] and in [7] was inactive.
As for `CCC(C)(c1ccc(O)cc1)c1ccc(O)cc1`, the AC50 was 25 µM (active) in [5] and 15.6 µM (active) in test [7].
For `CCC(=O)O[C@H]1CC[C@H]2[C@@H]3CCC4=CC(=O)CC[C@]4(C)[C@H]3CC[C@]12C`, the outcome in test [9], in test [10] and in test [11] was inactive.
Take `Clc1ccc(C(c2ccccc2Cl)C(Cl)(Cl)Cl)cc1` (configuration not stated): the result in test [11] was inactive.
Consider `Cc1cc2c3c(c1)C(c1ccccc1)=N[C@@H](NC(=O)c1ccncc1)C(=O)N3CC2`, for which the result in test [12] and in test [5] was inactive. Further, the AC50 in test [10] was 0.073 µM (active); in [3] it was 25 µM (active).
Regarding `CCCCCCCCCC[N+](C)(C)CCCCCCCCCC`, the results for the AC50 (in [9]; with NCBI gene 257648; in [1]) were 17.6 µM (active), 41.7 µM (active) and 10.2 µM (active), respectively. Further, the call (with Adra2b (gene 24174); in test [12]; in [10]; in test [5]; in test [6]) was inactive.
Turning to `O=C(N[C@H]1CN2CCC1CC2)c1cc2ccoc2cn1`, the concentration at half-maximal activity (AC50) is 11 µM (active) in test [4]; 1.75 µM (active) in test [14]; 16.4 µM (active) with Adra2b (gene 24174); 17.7 µM (active) in test [15]; 0.0114 µM (active) in [16]. Moreover, the outcome in [8], in test [13] and in [11] was inactive.
Consider `CCCCCCCCCc1ccc(O)cc1`, for which the compound was called inactive in [10] and in test [11].
Regarding `Cc1cc(O)ccc1Cl`, the call in the test on NCBI gene 24521 was inactive.
For `ClC1=C(Cl)[C@]2(Cl)[C@@H]3[C@H]4C[C@H]([C@@H]5O[C@H]45)[C@@H]3[C@@]1(Cl)C2(Cl)Cl`, the AC50 in test [6] is 9.78 µM (active). Besides, the outcome in test [11] was inactive.
On to `Nc1ccc(-c2ccc(N)cc2)cc1`, for which, in test [4], the compound was classed as inactive.
On to `CCSC(=O)N(CC)C1CCCCC1`, for which the AC50 in test [12] is 40.1 µM (active).
Regarding `CC(C)(c1ccccc1)c1ccc(O)cc1`, in test [5], the compound was classed as inactive. For the same compound, the AC50 in test [1] is 25 µM (active).
Take `O=C(NC(=O)c1c(F)cccc1F)Nc1cc(Cl)c(OC(F)(F)C(F)F)c(Cl)c1`: in test [5], the call was inactive.
`CCOP(=S)(OCC)SCSC(C)(C)C`: the compound was called inactive in [16].
`CCC(C)(CC)c1cc(NC(=O)c2c(OC)cccc2OC)on1`: the call in [10] and in test [1] was inactive. Moreover, the AC50 in [17] is 2.57 µM (active).

(Values after PubChem BioAssay (EPA / NIEHS).)
